Bioassay records (PubChem BioAssay)
CaV13 FRET inh = Disruptors of the CACNA1D IQ motif to Ca2+-dependent inactivation inhibitor domain association, primary screening, Förster resonance energy transfer in intact living … | HEK cells, CFP/YFP FRET ICDI-IQ, plate reader, 10 min; percent FRET-ratio fall versus neutral wells | inhibition, % at 12.3 µM | 0.098% of 340,000 active | AID 743397;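 active = mean replicate inhibition of at least 30% and at least 1% of replicates passing that level; inconclusive = only one of the two criteria is met; inactive = neither criterion is met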
VLA-4 inh = inhibition in a human VLA-4 binding assay; VLA-4 expressing cells, ligand binding flow cytometry; inhibition, % (about 7 µM as worked out from the volumes in the protocol); 0.2% of 330,000 active; in the data active = inhibition above about 50%
Granule exo inh = blocks lytic granule exocytosis. 0.66% of 360,000 active. inhibition, % at 10 µM. TALL-104 LAMP-1 surface exposure, flow cytometry; cells stimulated with thapsigargin and PMA. AID 651702;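 active = inhibition above about 55%, limit read from the data; inconclusive = no clear call, values can overlap the other calls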
ABCB6 inh 2 = inhibitors of human ABC transporter ABCB6 | Q9NP58 | K562-ABCB6 porphyrin accumulation, flow cytometry, 1 h; hits give low values | fluorescence ratio to DMSO, % at 10 µM | 0.19% of 360,000 active | AID 602162;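 active = fluorescence ratio to DMSO below 75%, the collection mean minus 3 SD; inconclusive = too few cells collected in the well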;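 also: signal is porphyrin accumulated inside mitochondria; lower ratio means ABCB6 inhibition with less porphyrin fluorescence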
Target sequence (Q9NP58 whole entry, looked up): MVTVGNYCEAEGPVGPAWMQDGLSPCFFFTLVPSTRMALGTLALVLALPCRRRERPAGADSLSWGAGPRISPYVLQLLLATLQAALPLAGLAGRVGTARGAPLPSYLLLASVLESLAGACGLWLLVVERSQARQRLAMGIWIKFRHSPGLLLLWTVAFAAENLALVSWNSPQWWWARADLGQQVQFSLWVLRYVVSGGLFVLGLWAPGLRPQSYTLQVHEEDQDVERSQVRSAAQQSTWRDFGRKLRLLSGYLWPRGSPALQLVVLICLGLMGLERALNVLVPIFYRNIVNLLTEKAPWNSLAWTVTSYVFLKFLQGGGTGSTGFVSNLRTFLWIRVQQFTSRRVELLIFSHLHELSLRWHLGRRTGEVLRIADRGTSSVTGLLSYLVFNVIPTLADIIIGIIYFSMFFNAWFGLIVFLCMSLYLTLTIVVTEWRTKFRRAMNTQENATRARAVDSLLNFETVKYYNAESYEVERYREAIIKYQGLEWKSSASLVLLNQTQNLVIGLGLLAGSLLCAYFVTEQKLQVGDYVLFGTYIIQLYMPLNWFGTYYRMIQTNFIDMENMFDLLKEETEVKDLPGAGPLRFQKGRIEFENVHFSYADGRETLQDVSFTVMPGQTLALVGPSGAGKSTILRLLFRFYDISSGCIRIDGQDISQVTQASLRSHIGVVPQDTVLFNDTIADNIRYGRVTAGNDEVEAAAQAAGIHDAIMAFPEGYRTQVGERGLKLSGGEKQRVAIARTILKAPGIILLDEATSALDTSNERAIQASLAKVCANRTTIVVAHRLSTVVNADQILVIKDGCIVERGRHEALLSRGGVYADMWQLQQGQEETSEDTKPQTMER
Large screens that a line does not name were inactive. A selection: hits, their analogues and other compounds. The true share with any hit is near 1.1%.

O=C(Cc1csc(Nc2nc(=S)[nH]c3ccccc23)n1)NCCCN1CCN(c2ccccc2F)CC1	Granule exo inh 84.4
c1ccc2c(c1)CC(N1CCCCC1)c1ccccc1S2 (stereo not given)	none
O=C(NCc1ccc2c(c1)OCO2)c1nn(-c2ccccc2)c(=O)c2ccccc12	ABCB6 inh 2 65.0
O=C1C(Cl)=C(NCCN2CCCCC2)C(=O)c2ccccc21	Granule exo inh 56.2 (no result: CaV13 FRET inh)
Cc1ccccc1OCc1nnc(SCC(=O)Nc2ccc3nc(SCC(=O)NC(C)(C)C)sc3c2)n1C	Granule exo inh 76.7 (no result: CaV13 FRET inh)
Cc1ccc(S(=O)(=O)N2[C@@H](c3ccccc3)C(C(=O)O)=CC[C@H]2c2ccc3c(c2)OCO3)cc1	none
O=C(CC12CC3CC(CC(C3)C1)C2)NCO	none
CC(C)COC(=O)NCC12C=CC(O1)C1C(=O)N(c3ccc(Cl)cc3)C(=O)C12 (stereo not given)	Granule exo inh 91
CCOC(=O)c1c(NC(=O)COc2ccccc2C#N)sc2c1CC(C)(C)NC2(C)C	Granule exo inh 57
COc1cc(CNC(=O)c2ccccc2NC(=O)C2=C(C)OCCS2)cc(OC)c1OC	none
COc1ccc(NC(=O)[C@@H]2CCCN2S(=O)(=O)c2ccc(Cl)cc2)cc1	none
COc1ccc(Cl)cc1NC(=O)CN(C)C(=O)C12CC3CC(CC(Cl)(C3)C1)C2	none
CCc1ccc(S(=O)(=O)/N=C2/C=C(Sc3ncn[nH]3)C(=O)c3ccccc32)cc1	Granule exo inh 98 (no result: CaV13 FRET inh)
COc1ccc(NC(=O)c2ccc(NC(=O)c3cccs3)cc2)cc1	none
CCOC(=O)N1CCN(c2ncc(C(F)(F)F)cc2Cl)CC1	none
CC1=NCCN1S(=O)(=O)c1cc([N+](=O)[O-])ccc1Cl	none
CC/C(C)=N\Nc1nc(-c2cc3cc(OC)ccc3oc2=O)cs1	CaV13 FRET inh active
N#C/C(=C/c1ccc(N2CCCCC2)o1)C(=O)Nc1ccc2ccccc2c1	Granule exo inh 63 (no result: VLA-4 inh)
Cc1ccc(-c2nnc(SCc3ccccc3F)o2)cc1	none
O=[N+]([O-])c1cc(/C=N/OCc2c(Cl)cccc2Cl)ccc1N1CCOCC1	ABCB6 inh 2 54
CN(C)C(=O)CSc1nc2ccc(C(=O)c3ccccc3)cc2[nH]1	CaV13 FRET inh 62
CCC(C)c1ccccc1NC(=O)COC(=O)c1ccc2[nH]c3c(c2c1)CCCC3 (stereo not given)	Granule exo inh 61
O=C(COC(=O)c1c[nH]c2ccccc12)NC1CCCC1	none
COC(=O)[C@]12C[C@H](CC(=O)NCC34CC5CC(CC(C5)C3)C4)C(=O)N(Cc3ccc4c(c3)OCO4)C1=C[C@H](COCc1ccccc1)O[C@@H]2C	none (no result: VLA-4 inh, Granule exo inh, ABCB6 inh 2)
Cc1ccc2c(c1)C(N1CCCC1=O)CC(c1ccco1)N2 (stereo not given)	Granule exo inh 87.3
COc1ccc(NC(=O)C2Cc3c(-c4cccc(C(C)=O)c4)ccnc3O2)cc1OC (stereo not given)	none (no result: VLA-4 inh)
Cc1ccc(S(=O)(=O)n2nccc2-c2c(-c3ccc(Cl)cc3)noc2C)cc1	none
CCNc1nc(C)nc2c1oc1ccccc12	ABCB6 inh 2 67
O=Cc1cnc2ccccc2c1-c1ccccc1	Granule exo inh 80
C[C@H]1[C@@H]2C[C@@]3(O[C@H](c4ccc(C(F)(F)F)cc4)N=C3C[C@@H]1c1ccccc1)N(Cc1ccncc1)C2=O	none (no result: VLA-4 inh, Granule exo inh, ABCB6 inh 2)
CCc1ccc(S(=O)(=O)/N=C2\C=C(Nc3ccc(O)cc3)C(=O)c3ccccc32)cc1	Granule exo inh 86 (no result: CaV13 FRET inh)
COc1cc(NS(=O)(=O)c2ccc(N/C=C(\C#N)c3nc4cc(Cl)ccc4o3)cc2)nc(OC)n1	ABCB6 inh 2 55.0
Cc1cc(C(=O)COc2ccc(C#N)cc2)c(C)n1CC1CCCO1 (stereo not given)	none
CCOC1=NN(c2ncc(C(F)(F)F)cc2Cl)C(=O)C1	CaV13 FRET inh 33.9
CC1(Cc2ccc(OC(F)(F)F)cc2)C(=O)Nc2c(Cl)ccc(Cl)c21 (stereo not given)	none (no result: VLA-4 inh)
O=C1C(=O)c2c(C(=O)c3ccccc3)coc2-c2ccccc21	Granule exo inh 92.2
COC(=O)c1sccc1NC(=O)Nc1ccccc1F	none
CCN1CCc2c(sc(NC(=O)Nc3ccc(Cl)c(Cl)c3)c2C(N)=O)C1	CaV13 FRET inh 59.3
COc1ccccc1NC(=S)NC1CCCCC1	none
CCOC(=O)C1=C(O)c2ccccc2C(=O)/C1=C\c1ccc(CC)cc1	Granule exo inh 102 (no result: CaV13 FRET inh)
N#CCOC(=O)c1cc(S(=O)(=O)N2CCCCC2)ccc1N1CCOCC1	none
CC(=O)Oc1ccc2cc(-c3nc4ccccc4n3C)c(=O)oc2c1	CaV13 FRET inh 33
NC(=O)c1cc2ccc(O)cc2oc1=NCc1ccccc1	CaV13 FRET inh 33
CCc1ccc(S(=O)(=O)/N=C2\C=CC(=O)c3ccccc32)cc1	none (no result: CaV13 FRET inh, Granule exo inh, ABCB6 inh 2)
O=C(CS(=O)(=O)c1ccccc1)NC1CCCCC1	none
CCOC(=O)C1=C(Cc2ccc(OC)cc2)C(=O)c2ccccc2C1=O	Granule exo inh 105 (no result: CaV13 FRET inh, VLA-4 inh)
CCOC(=O)c1cc2c(=O)n3ccccc3nc2n(Cc2ccc(Cl)cc2)c1=N	CaV13 FRET inh active (no result: VLA-4 inh)
O=C1C(Nc2ccc(O)cc2)=C/C(=N/S(=O)(=O)c2cccs2)c2ccccc21	Granule exo inh 57 (no result: VLA-4 inh)
CC1=C(C)/C(=N\OS(=O)(=O)c2ccccc2)C=CC1=O	Granule exo inh 96.8 (no result: CaV13 FRET inh)
C(=Nc1cccc2c(N=Cc3ccco3)cccc12)c1ccco1	Granule exo inh 102.7 (no result: CaV13 FRET inh)
Cc1ccc(-n2nnnc2CNC(=O)C(=O)c2c[nH]c3ccccc23)cc1C	CaV13 FRET inh 49 (no result: VLA-4 inh)
N#Cc1ccc(OCCCN2CCC(C(O)(C3=CCCC3)c3ccccc3)CC2)cc1 (stereo not given)	none (no result: VLA-4 inh, Granule exo inh, ABCB6 inh 2)
Cc1cc2oc3cc(NCCC4CCCN4C)ccc3c(=O)c2cc1C (stereo not given)	CaV13 FRET inh 76.6
CC(C)(C)OC(=O)NCCCC[C@H](NC(=O)c1nc[nH]c1C(=O)N[C@@H](CCCCNC(=O)OC(C)(C)C)C(=O)OC(C)(C)C)C(=O)OC(C)(C)C	none
C/C(=N\NC(=O)CC#N)c1cc2ccc(O)cc2oc1=O	CaV13 FRET inh active
CCN(CC)c1ccc(/C=N/NC(=O)CNC(=O)c2ccc3c(c2)OCCO3)cc1	Granule exo inh 74
O=C(CNC(=O)c1ccccc1F)NCC(c1cccs1)N1CCOCC1 (stereo not given)	none
Cc1ccccc1NC(=O)C1C(=O)Nc2ccccc2C(=O)N1Cc1ccccc1 (stereo not given)	none (no result: VLA-4 inh, ABCB6 inh 2)
CCc1nnc(NC(=O)c2ccc(-c3ccccc3F)o2)s1	CaV13 FRET inh 136
C[C@H](O)[C@@H]1CN2CCc3c([nH]c4ccccc34)[C@@H]2C[C@@H]1N(C)C(=O)Nc1cccc2ccccc12	Granule exo inh 74 (no result: VLA-4 inh)
O=C(O)c1cccc(NC(=O)c2cn(-c3ccccc3)nc2-c2cccc(Br)c2)c1	CaV13 FRET inh 69.0
CCCOc1ccc(C(=O)NNC(=S)NC(=O)c2ccco2)cc1	CaV13 FRET inh 34.6
COc1cc(C2Oc3ccccc3C=C2[N+](=O)[O-])cc(OC)c1OC (stereo not given)	Granule exo inh 60 (no result: VLA-4 inh)
COC(=O)c1ccc(NC(=O)Nc2ccc(F)cc2)cc1	none (no result: CaV13 FRET inh)
